Experimental data from PubChem BioAssay AID686978 (National Center for Advancing Translational Sciences (NCATS), 2013).
The campaign covered roughly 420,000 compounds. About 64,000 (15%) were called active. Inconclusive results (about 27%) are left out. Calls follow the shape of the dose curve; as a rule, active = well fitted inhibition curve with a large enough effect; inconclusive = small, poorly fitted or top-dose-only effect; inactive = flat fitted curve, though single readings scatter. Not all results are given here. Entries that show only a call come without a potency.

Assay: qHTS for Inhibitors of human tyrosyl-DNA phosphodiesterase 1 (TDP1): qHTS in cells in absence of CPT; also: nearly all actives have a fitted effect of over 55% in size
Conditions: DT40 Tdp1-/- hTDP1 cells, no CPT, ATP luminescence, 48 h; activity change, negative = growth inhibition: at 46.2 µM (top of the series)
Method in brief: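 No-CPT arm: Tdp1-/-;hTDP1 DT40 cells (400/well) plus compounds, incubated ≥48 hr at 37 °C. Readout CellTiter-Glo luminescence.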
Potency is read from the fitted curve at half-maximal effect.

SMILES	Potency
COCCOC(=O)C1=C(C)NC(=O)CC1c1cc2c(cc1Br)OCO2 (stereo not drawn)	inactive
O=C(CNC(=O)c1ccc(-c2ccccc2)cc1)OCc1ccc(Cl)cc1	inactive
O=C(C1CCC1)N1CCN(S(=O)(=O)c2ccc([N+](=O)[O-])cc2)CC1	inactive
COC(C[C@@H]1O[C@@H]1C(=O)[C@@H](C)OCc1ccccc1)OC	inactive
Cc1ccc(-n2c(C)cc(/C=N/Nc3ccc([N+](=O)[O-])cn3)c2C)c(C)c1	23.1 µM (active)
CC(C)OC(=O)C(C#N)c1nc2ccccc2nc1N1CCN(Cc2ccccc2)CC1 (stereo not drawn)	23.1 µM (active)
Cc1ccc(N(C(=O)c2sc(C)nc2C)C(C(=O)NC(C)(C)C)c2ccncc2)cc1 (stereo not drawn)	inactive
Cc1noc(C)c1NC(=O)Nc1ccc2c(c1)C(=O)N([C@H](C)CO)C[C@H](C)[C@@H](CN(C)C(=O)Nc1ccccc1)O2	inactive
COc1ccc(F)cc1C(=O)COC(=O)c1n[nH]c(=O)c2ccccc12	inactive
COc1ccccc1C1SCCN1C(=O)c1ccc([N+](=O)[O-])cc1 (stereo not drawn)	inactive
Cc1ccc(-n2c(=O)c(C#N)cc3c(=O)n4ccccc4nc32)cc1C	23.1 µM (active)
CO[C@@H]1[C@@H](OC(N)=O)[C@@H](O)C(Oc2ccc3c(O)c(NC(=O)c4ccc(O)c(CC=C(C)C)c4)c(=O)oc3c2C)OC1(C)C (stereo partly drawn)	inactive
COC(=O)CN1C(=O)N/C(=C/c2ccc(OC)c(C)c2OC)C1=O	inactive
CN(C)CC(O)COc1ccc(C(C)(C)c2ccc(OCC(O)CN(C)C)cc2)cc1 (stereo not drawn)	17.8 µM (active)
N#CCc1ccc(NC(=O)c2ccccc2C(=O)Nc2ccc(CC#N)cc2)cc1	inactive
CC(C)(C)OC(=O)N/N=C/c1cn(-c2ccccc2)nc1-c1cccnc1	inactive
CCOc1ccc(N(CC(=O)OC)S(=O)(=O)c2c(C)noc2C)cc1	inactive
CCN1CCN(CCCNC(=O)c2ccc3c(c2)sc2nc(-c4ccc(OC)cc4)cn23)CC1	1.3 µM (active)
COC(=O)[C@@]1(Cc2ccc(F)cc2)[C@H]2c3cc(C(=O)N(C)C)n(CCc4c[nH]c5ccc(OC)cc45)c3C[C@H]2CN1C(=O)c1ccccc1	23.1 µM (active)
Cc1ccc(-c2csc(-c3cc(C)on3)n2)cc1	inactive
Cc1ccc2nc(-c3cccc(Br)c3)cc(C(=O)Nn3cnnc3)c2c1	inactive

SMILES	Potency
C/C(=N\NS(=O)(=O)c1cccc([N+](=O)[O-])c1)c1cc2ccccc2o1	inactive
O=C(Nc1cccnc1Cl)c1cc(-c2cccc(Cl)c2)on1	inactive
O=C(Nc1cccc(S(=O)(=O)NC2=NCCC2)c1)C1CCCCC1	inactive
Cc1noc(C)c1S(=O)(=O)N(C)C[C@H]1Oc2ccc(NC(=O)C3CC3)cc2C(=O)N([C@H](C)CO)C[C@@H]1C	inactive
O=C(COC(=O)Cn1cnc2ccccc21)Nc1cccc2c1C(=O)c1ccccc1C2=O	9.2 µM (active)
O=C(COc1ccccc1F)OCc1cc(=O)n2nc(C3CCCCC3)sc2n1	inactive
COc1ccc2c(c1)C(C)=CC(C)(C)N2C(=O)CNCc1ccc2c(c1)OCO2	20.6 µM (active)
COc1ccc(N/C=C(\C2OC(=O)c3ccccc32)[N+](=O)[O-])cc1 (stereo not drawn)	23.1 µM (active)
CCOC(=O)c1ccc(-c2ccc(/C=C(\C#N)C(=O)Nc3ccc(OCC)cc3)o2)cc1	inactive
CC(C)(C)C(=O)COC(=O)c1cc(S(=O)(=O)N2CCCCC2)ccc1N1CCOCC1	inactive
O=C(Cn1cnc2c(oc3ccccc32)c1=O)Nc1ccc(OC(F)(F)F)cc1	inactive
CC(=O)Nc1ccc(Nc2c3ccccc3nc3ccccc23)cc1	0.0082 µM (active)
Cn1c(=O)c2c(SCC(=O)NCC3CCCO3)nc(-c3ccccc3F)nc2n(C)c1=O (stereo not drawn)	inactive
Cc1cc(NC(=O)c2cccc(Cl)c2)ccc1-c1cc2ccccc2oc1=O	23.1 µM (active)
CCc1ccc(-c2nnn(Cc3nc4ccccc4s3)n2)cc1	inactive
CC(OC(=O)CCC(=O)c1ccccc1)C(=O)Nc1ccc(F)cc1 (stereo not drawn)	inactive
COc1ccc(Cc2nnc(N/N=C/c3ccccc3O)[nH]c2=O)cc1OC	0.0206 µM (active)
CCOc1cc(CN2CCN(C(=O)CC(C)C)CC2)ccc1OC	inactive
CCOc1ccccc1-c1cc(C(=O)N2CCOCC2)c2ccccc2n1	inactive
CCN(CC)CCN1C(=O)C2C(C(=O)Nc3ccc(Br)cc3)C3C=CC2(O3)C1C(=O)NC1CCCCC1 (stereo not drawn)	inactive
c1ccc2c(Nc3ccncc3)nc(-c3ccc4c(c3)OCO4)nc2c1	14.6 µM (active)

SMILES	Potency
COc1ccc(-c2nnc(SCC(=O)NC3CCCCC3)o2)cc1OC	inactive
CCCN(C(=O)COC(=O)CNS(=O)(=O)c1ccc(NC(C)=O)cc1)C1CCS(=O)(=O)C1 (stereo not drawn)	inactive
COc1cc(/C(=C/c2ccccc2)c2ccccc2)c2c(c1)oc1ccccc12	inactive
CCC(=O)c1ccc(OCC(O)CN2CC(C)OC(C)C2)cc1 (stereo not drawn)	inactive
COCCNC(=O)C1CCN(S(=O)(=O)c2ccc3c(c2)OCCO3)CC1	inactive
CC(=O)c1c(C)[nH]c(C(=O)OCC(=O)Nc2c(C)cccc2C)c1C	13 µM (active)
Cn1c(=O)c2c(ncn2CCc2ccccc2)n(C)c1=O	inactive
Cc1ccccc1S(=O)(=O)NC(=O)C1(C)CCN1C(=O)Cc1ccc(Cl)cc1Cl (stereo not drawn)	inactive
CSC1=NN(c2ccccc2)CN(c2ccccc2)N1C	inactive
COc1ccc(C(=O)NCc2nnc(SCC(=O)Nc3cccc(OC)c3)o2)cc1	inactive
COc1ccc(/C=N\NC(=O)c2sc(N)nc2C)cc1OC	inactive
COc1ccc2[nH]cc(CCNc3ncnc4ccc(-c5ccccc5CN(C)C)cc34)c2c1	inactive
COc1ccc(-c2nc(SCC(=O)N3CCOCC3)n[nH]2)cc1	inactive
COc1cccc(-c2coc3cc4oc(=O)c(CC(=O)O)c(C)c4cc23)c1	inactive
COc1ccccc1C(=O)NCCC(=O)NC1=NCCS1	inactive
CC(C)CCC(=O)Nc1cc(S(=O)(=O)N2CCOCC2)ccc1N1CCCC1	inactive
CN(c1ccccc1)S(=O)(=O)c1ccc(Cl)c(C(=O)OCC(=O)NCc2ccco2)c1	inactive
COc1ccc(C(=O)OC(C)C(=O)NC2CCCC2)cc1S(=O)(=O)N1CCOCC1 (stereo not drawn)	inactive
COc1ccc(/C=N/Nc2nc(-c3ccc(C)cc3)c(C#N)c(=O)[nH]2)cc1	inactive
COc1ccc(C/C(C)=N/NC(=O)c2cc(C)oc2C)cc1	inactive
CC(C)(C)Cc1c(C2CCCCC2)nc2ccc(Br)cn12	inactive
